From PubChem BioAssay
Pf Dd2 growth: blocks in vitro growth of P. falciparum Dd2. P. falciparum Dd2 growth, SYBR Green, 72 h. Potency, µM (doses to about 28.9 µM), for inactives: at the highest dose activity, negative = inhibition, actives largely listed as inhibitors. actives 4.3% (n = 120,000). AID 1347417; active = well fitted inhibition curve with a large enough effect;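 note: plate controls were DMSO vehicle for no effect and reference drug for full effect; nearly all actives have a fitted effect of over 65% in size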
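Readout: SYBR Green fluorescence, 485 nm excitation, 535 nm emission, after ~16 h lysis at 37C. Before that, Dd2-infected red cells (2.5% hematocrit) grew 72 h with compound, 29 uM top final concentration.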
The depositor's hits bear a star; i = inactive; ! = repeats disagree; [ ] = dose if it differs, or a comment. This is one part of a sample in which hits are shown more often than they occur. Potency is the fitted concentration of half-maximal effect.

SMILES	Pf Dd2 growth
O=C(CC1CCCC1)N1CCC(Cc2nc(C3CC3)n[nH]2)C1 (stereo not drawn)	-1%
COc1ccc2cc(C3CN(c4ncnc(C)c4C)CCO3)ccc2c1 (stereo not drawn)	-9%
N#Cc1ccc(C(=O)N2CCc3n[nH]c(=O)n3CC2)cc1	79%
COc1ccc(Cl)cc1NC(=O)c1c(NCc2sccc2C)sc2c1CCCC2	13µM*
O=C1CCC2(CNC(=O)c3ccoc3)CCC=C2N1 (stereo not drawn)	23%
FC(F)(F)c1cccc(C2=NOC3(CCN(Cc4ccncc4)CC3)C2)c1	-19%
Cc1ccc(NC(=O)C2CCCN(S(=O)(=O)c3cccc4nsnc34)C2)cc1C (stereo not drawn)	-26%
CC(C)CCNC(=O)c1ccc2c(c1)N(C)C(=O)c1ccccc1S2	i
C[C@]1(CO)[C@H]2Cc3sc(NC(=O)C4CCCCC4)nc3[C@@H](CC(=O)O)[C@]2(C)CC[C@H]1O	-21%
Cc1ccc2nc(Cl)c3cc(C(=O)N4CCCCC4)sc3c2c1	-26%
CNc1cc(C)nc(N2C[C@H](NC(=O)C3CCOCC3)[C@@H](C3CC3)C2)n1	-4%
Cc1ccc(-c2nnc(C3CN(C(=O)c4cccnc4C)CC34CCOCC4)o2)cc1 (stereo not drawn)	-14%
COCCCNC(=O)C1(C)CN(Cc2ccccc2)Cc2ccc(NCC(C)C)nc21 (stereo not drawn)	-24%[44.1 µM]
O=C1CCN(Cc2ccc(F)cc2F)CCCOCCN1	12%
CS(=O)(=O)N1CCCC(C(=O)NCc2ccccn2)CCNC(=O)CC1 (stereo not drawn)	23%
CCN1CCN(c2nc3c(s2)CN(C(=O)COC)CC3)CC1	i
Cc1ccc(NC(=O)c2c(C)oc3ccc(O)c(CN(C)Cc4ccccc4)c23)c(C)c1	1.3µM*
COc1cccc(CN2CCCCCNC(=O)[C@@H]3CCC[C@@H]32)c1OC	-32%
COc1ccc(C(=O)NC2CCN(C(=O)c3cc4c(=O)[nH]c(C)cn4n3)CC2)c(C)c1	-20%
CNC(=O)[C@@H]1CN(S(=O)(=O)c2ccc3c(c2)CCC3)C[C@H]1c1nc(C)no1	35%
COCC1CN(C2CCC2)CC12CCN(C(=O)c1ccc(OC)c(F)c1)CC2 (stereo not drawn)	5µM*
COCCNC(=O)C1N(C(C)C)C(=O)C12CCCCC2 (stereo not drawn)	-7%
CC(C)=CCN1CCNC(=O)C1CC(=O)O (stereo not drawn)	-4%
COc1ccc(-n2cc(C(=O)NCCc3ccc(C)cc3)c3ccccc3c2=O)cc1	i
CC(C)CCN1CCCC2(C1)C(=NC1CCCCC1)NC(=O)N2c1cc(F)cc(F)c1 (stereo not drawn)	4µM*
SMILES	Pf Dd2 growth
CCC(C)Nc1sc(S(=O)(=O)CC)nc1S(=O)(=O)c1ccc(C)cc1 (stereo not drawn)	13µM*
CN1C[C@H](NC(=O)NC2(c3ccccc3)CCOCC2)CCC[C@@H](C(=O)N(C)Cc2cccnc2)CC1=O	-1%
C=CCNC(=O)[C@@H]1Cc2cn(Cc3ccncc3)c3cccc(c23)[C@H](CC(C)C)N1	-29%[44.1 µM]
Cc1noc([C@@H]2CN(C(=O)c3cccc4[nH]ccc34)C[C@H]2CO)n1	14%
COc1cccc(CN2CC(C(=O)NCc3n[nH]c(=O)[nH]3)CCC2=O)c1 (stereo not drawn)	-11%
Cc1cc(C)cc(NC(=O)c2sc3nc(-c4ccccc4)cn3c2C)c1	7%
CCCn1cc(C2CCN(S(=O)(=O)c3ccccc3Cl)CC2)c2ccccc21	-1%
CN1[C@@H](CCC(=O)NCc2ccccc2)CNC(=O)[C@@H]2[C@H]1CCN2C1CCOCC1	20%[44.1 µM]
O=C(NCc1ccccc1F)c1ccc(CSc2nc3cccnc3n2Cc2ccccc2)cc1	-16%
O=C(NCCSc1c(-c2ccc(Br)cc2)[nH]c2ccccc12)c1ccc(S(=O)(=O)N2CCOCC2)cc1	5.6µM*
Cc1ccc(C)c(Cn2cc(S(=O)(=O)c3ccc(Cl)cc3)c(=O)c3cc(F)ccc32)c1	i
O=C(NC1CCN(c2cc(-c3ccccc3)[nH]n2)C1)c1ccc(F)c(F)c1 (stereo not drawn)	-24%
COCc1noc([C@@H]2CN(Cc3cccc(F)c3)C[C@H]2COC)n1	17%
NC(=O)C1CCC(=O)N1C1CCNCC1 (stereo not drawn)	6%
O=C(O)c1ccc(-c2cc(C(F)(F)F)ccc2Cl)cc1	5%[44.1 µM]
COc1ccc(CN2CCCC(c3nn(-c4ccc(OC)cc4)c(=O)[nH]3)C2)cc1 (stereo not drawn)	i
Cc1ccc(Cn2cc(S(=O)(=O)c3ccc(Cl)cc3)c(=O)c3cc4c(cc32)OCO4)cc1	-1%
O=C(Nc1nccs1)c1ccc2c(c1)OCCN(c1ccccc1)C2	10µM*
O=C(Nc1ccccc1)N1CCCCC1c1nc(-c2cnccn2)n[nH]1 (stereo not drawn)	-10%
COc1ccc(CNC(=O)CCc2nc3cccnc3n2Cc2ccc(OC)cc2)cc1	-4%
CCOc1ccc(/C=C/c2nc3ccccc3n2S(=O)(=O)c2cccc(Cl)c2)cc1	3.5µM*
O=C1CC(c2ccccc2)N(C(=O)CNC(=O)C2(c3ccccc3)CC2)CCCCCN1 (stereo not drawn)	-28%
COCC1CCCN(Cc2nc(C(c3ccccc3)c3ccccc3)no2)C1 (stereo not drawn)	11µM*
Cn1nc(-c2ccccc2F)c2cc(C(=O)NCc3cccc(Cl)c3)sc21	-8%
CN1C(=O)c2ccc(NC(=O)C[C@H]3NC(=O)c4ccccc4NC3=O)cc2C1=O	-4%
SMILES	Pf Dd2 growth
COC(=O)c1ccc(Cn2c(SCc3ccccc3)nc3ccncc32)cc1	-28%
CC(C)C1CN(C(=O)CN2CCCCC2=O)CCCN1Cc1ccc(F)cc1 (stereo not drawn)	-10%
COC1CCC12CCN(C(=O)c1ccnn1C)CC2 (stereo not drawn)	20%
CCn1c(=O)c2c(cc(C)n2C)n(CC(=O)Nc2ccc(OC)c(Cl)c2)c1=O	i
O=C(Cn1ccn2nc(-c3ccc(F)cc3)c(CO)c2c1=O)Nc1ccccc1C(F)(F)F	-15%
Cc1nn(CC(=O)NCc2ccccc2Cl)c(=O)c2nn(-c3ccccc3)c(C)c12	11%
CCCNC(=O)c1ccc(-n2c(-c3ccccc3)cc3c2CCCCC3)cc1	-27%
O=C(Cc1ccccc1)N1CCNc2cnc(Nc3ccccc3)nc2C1	-20%[44.1 µM]
COc1cccc(C2C(C(=O)Nc3ccc(Cl)cc3)=C(C)Nc3nc4ccccc4n32)c1OC (stereo not drawn)	-22%
Cc1nc([C@@H]2CN(C(=O)CCc3c(C)noc3C)C[C@H]2C(N)=O)n[nH]1	i
COc1cc(OC)cc(-c2nc3nc(C)c(CCC(=O)NCCC(C)C)c(C)n3n2)c1	43%
COc1ccc2ccc(OCc3nc(C(=O)N4CC(N5CCCCC5)C4)co3)cc2c1	8.9µM*
COCC1CN(C(C)=O)CC12CCN(Cc1cccc(OC)n1)CC2 (stereo not drawn)	-8%
Cc1cc(C(=O)N2CCCN(C)c3ccccc32)nn1C	i
COc1ccc(CN2C[C@@H]3C(=O)N(Cc4ccc5c(c4)OCO5)C(=O)[C@@H]3C2)c(OC)c1	i
